Data reported in PubChem BioAssay (EPA / NIEHS).
Several values for one entry are separate records, joined by “and”; a condition that tells them apart may be missing. Equal values may be shown once. Some compounds were tested as several samples or in several runs, with calls that do not always agree. Activity calls are given as the source filed them. The calls were made as follows: active = hit-call score of the fitted dose curve at least 0.9, where 1 is the maximum; inactive = score below 0.9.

How the values were obtained:
[1] = read-out: Interleukin-6 (IL6), IL6 (gene 3569); assay: BSK_CASM3C_IL6: BioMAP Diversity Plus: CASM3C Assay for Interleukin-6 (IL6) Biomarker Activity for (AID 2283040); settings: primary human coronary artery smooth muscle cells; actives raise or lower the signal
[2] = read-out: Tissue plasminogen activator (tPA), PLAT (gene 5327); assay: BSK_BE3C_tPA: BioMAP Diversity Plus: BE3C Assay for Tissue plasminogen activator (tPA) Biomarker Activity (AID 2283041); settings: primary human bronchial epithelial cells; actives raise or lower the signal
Outline: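 Primary human lung bronchial epithelial cultures receive test chemical; after 24 h, tPA is quantified by ELISA, and gain or loss of signal is fitted bidirectionally relative to DMSO baseline.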

[3] = read-out: Interleukin-8 (IL8), CXCL8 (gene 3576); assay: BSK_CASM3C_IL8: BioMAP Diversity Plus: CASM3C Assay for Interleukin-8 (IL8) Biomarker Activity (AID 2283042); settings: primary human coronary artery smooth muscle cells; actives raise or lower the signal;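 also: IL-8 protein level quantified by ELISA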
[4] = read-out: Human Leukocyte Antigen - DR isotype (HLADR), HLA-DRA (gene 3122); assay: BSK_CASM3C_HLADR: BioMAP Diversity Plus: CASM3C Assay for Human Leukocyte Antigen - DR isotype (HLADR) Biomarker Activity (AID 2283043); settings: primary human coronary artery smooth muscle cells; actives raise or lower the signal;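 also: cell-surface HLA-DR protein level quantified by ELISA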
[5] = read-out: Macrophage colony-stimulating factor (MCSF), CSF1 (gene 1435); assay: BSK_CASM3C_MCSF: BioMAP Diversity Plus: CASM3C Assay for Macrophage colony-stimulating factor (MCSF) Biomarker Activity (AID 2283044); settings: primary human coronary artery smooth muscle cells; actives raise or lower the signal;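 also: M-CSF protein amount quantified by ELISA after 24 h exposure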
[6] = read-out: Low-density lipoprotein receptor (LDLR), LDLR (gene 3949); assay: BSK_CASM3C_LDLR: BioMAP Diversity Plus: CASM3C Assay for Low-density lipoprotein receptor (LDLR) Biomarker Activity (AID 2283045); settings: primary human coronary artery smooth muscle cells; actives raise or lower the signal;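 also: LDLR protein level on the cell surface quantified by ELISA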
[7] = read-out: Monocyte Chemoattractant Protein-1 (MCP1), CCL2 (gene 6347); assay: BSK_CASM3C_MCP1: BioMAP Diversity Plus: CASM3C Assay for Monocyte Chemoattractant Protein-1 (MCP1) Biomarker Activity (AID 2283046); settings: primary human coronary artery smooth muscle cells; actives raise or lower the signal;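 also: MCP-1 level quantified by ELISA 24 h after dosing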
[8] = BSK_CASM3C_Proliferation: Cell Proliferation Assessment in the BioMAP Diversity Plus: CASM3C Assay (AID 2283047); settings: primary human coronary artery smooth muscle cells;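 also: sulforhodamine B total protein stain as relative cell number at 560 nm; sub-confluent cells exposed 48 h before staining; fitted both ways against DMSO so gain or loss of cell number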
[9] = read-out: Monokine induced gamma interferon (MIG), CXCL9 (gene 4283); assay: BSK_CASM3C_MIG: BioMAP Diversity Plus: CASM3C Assay for Monokine induced gamma interferon (MIG) Biomarker Activity (AID 2283048); settings: primary human coronary artery smooth muscle cells; actives raise or lower the signal;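 also: MIG protein level measured by ELISA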
[10] = read-out: serum amyloid A (SAA), SAA1 (gene 6288); assay: BSK_CASM3C_SAA: BioMAP Diversity Plus: CASM3C Assay for serum amyloid A (SAA) Biomarker Activity (AID 2283049); settings: primary human coronary artery smooth muscle cells; actives raise or lower the signal;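 also: SAA protein level quantified by ELISA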
[11] = BSK_CASM3C_SRB: Viability Assessment in the BioMAP Diversity Plus: CASM3C Assay (AID 2283050); settings: primary human coronary artery smooth muscle cells;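 also: total protein by SRB staining as cytotoxicity measure in parallel cultures; cells exposed to compound for 24 h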
[12] = read-out: Thrombomodulin, THBD (gene 7056); assay: BSK_CASM3C_Thrombomodulin: BioMAP Diversity Plus: CASM3C Assay for Thrombomodulin Biomarker Activity (AID 2283051); settings: primary human coronary artery smooth muscle cells; actives raise or lower the signal;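 also: thrombomodulin protein level measured by ELISA 24 h after dosing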
[13] = read-out: Tissue Factor, F3 (gene 2152); assay: BSK_CASM3C_TissueFactor: BioMAP Diversity Plus: CASM3C Assay for Tissue Factor Biomarker Activity (AID 2283052); settings: primary human coronary artery smooth muscle cells; actives raise or lower the signal;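 also: cell surface tissue factor protein level read by ELISA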
[14] = read-out: Interferon-gamma inducible Protein 10 (IP10), CXCL10 (gene 3627); assay: BSK_hDFCGF_IP10: BioMAP Diversity Plus: hDFCGF Assay for Interferon-gamma inducible Protein 10 (IP10) Biomarker Activity (AID 2283053); settings: primary human foreskin fibroblasts; actives raise or lower the signal
Outline: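 Primary foreskin fibroblasts, human; 24 h compound exposure; IP-10 by ELISA; bidirectional fit vs DMSO.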

Measured: AC50

[Cd+2].[Cl-].[Cl-]
inactive: [2] | [3] | [12]
active: [1] 4.02 µM and 2.92 µM | [2] 26 µM | [4] 9.22 µM and 6.47 µM | [5] 6.22 µM and 3.72 µM | [6] 6.42 µM and 6.31 µM | [7] 7.14 µM and 4.39 µM | [8] 2.7 µM and 2.27 µM | [9] 4.6 µM and 4.58 µM | [10] 3.68 µM and 2.71 µM | [11] 15.4 µM and 15.2 µM | [13] 5.81 µM and 8.45 µM | [14] 15.9 µM and 13.5 µM
